Results: PubChem BioAssay (NCATS)
Several values for one entry are separate records, joined by “and”; a condition that tells them apart may be missing. Identical values can stand only once. Inconclusive results are not listed. A call without a number means that no potency is given here. Unmarked numbers belong to inactive results. Activity calls are given as the source filed them. The call rests on the fitted dose curve; in most records, active means well fitted curve in the direction sought with a large enough effect; inconclusive means small, poorly fitted or top-dose-only effect, or another doubt; inactive means no such curve, though single readings can be large; an effect the other way counts as inactive or inconclusive.

Key:
[1] = qHTS to identify inhibitors of the type 1 interferon - major histocompatibility complex class I in skeletal muscle: primary screen against the NCATS Pharmaceutical Collection (AID 1347407);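 further: luminescence of HiBiT knocked into endogenous HLA-B as interferon-induced MHC class I level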
Summary of the method: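 Cells were seeded with 4 ng/ml IFN-beta, incubated 1 h, then dosed with compounds over eight 1:5 steps up to 46 uM final. After 24 h at 37 C, HiBiT lytic reagent was added and luminescence read after 10 min lysis in the dark.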

[2] = molecular target: Protein phosphatase 1D (Homo sapiens) (UniProt O15297); assay: RapidFire Mass Spectrometry qHTS Assay for Modulators of WT P53-Induced Phosphatase 1 (WIP1) (AID 1347424);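 further: amount of dephosphorylated VEPPL-S-QETFS peptide product formed by WIP1; series mostly up to about 63 µM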
Summary of the method: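 10 nM WIP1 preincubated with compounds 1 hr at room temperature in pH 7.5 Tris buffer with 30 mM MgCl2, 1 mM TCEP; 2 uM VEPPL-pS-QETFS phosphopeptide for 5 min, formic acid quench; dephosphorylated product quantified by RapidFire MS against labelled standard.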

[3] = molecular target: Protein phosphatase 1D (Homo sapiens) (UniProt O15297); assay: Rhodamine-PBP qHTS Assay for Modulators of WT P53-Induced Phosphatase 1 (WIP1) (AID 1347425)
Summary of the method: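 WIP1 (5 nM final) was preincubated with compound for 1 hour at room temperature. It then dephosphorylated 10 uM VEPPL-pS-QETFS peptide in Tris-HCl pH 7.5 with 30 mM MgCl2. Released Pi was detected by 10 uM Rh-PBP fluorescence (ex 525/em 598 nm) read at 1-min intervals for 11 min, as delta f1 - f0.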

[4] = Primary qHTS for inhibitors of La Crosse Virus (LACV) - induced cell death in SH-SY5Y cells (AID 1508616);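 further: top concentration of the series differs between compounds; higher means more rescue of cells from virus-induced death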
Summary of the method: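 Readout was luminescence from ATPLite 1step added after a 6-day LACV infection (0.01 MOI) of SH-SY5Y cells that had received pin-transferred compound 24 hr after seeding.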

[5] = molecular target: Calcium and integrin-binding protein 1 (Homo sapiens) (UniProt Q99828); assay: Primary qHTS for Identification of Calcium Integrin Binding Protein 1 (CIB1) Competitor (AID 1508620);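 further: GST tagged CIB1 binding a fluorescein labelled alphaIIb integrin peptide tracer; top concentration of the series differs between compounds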
Summary of the method: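 Fluorescence polarization competition: GST-tagged CIB1 (1 uM final) preincubated with compound 15 min at room temperature, then FITC-labelled alphaIIb peptide (100 nM final) added. After 15 min at room temperature, polarization read at Ex 480/Em 540.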

[6] = Counterscreen qHTS for small molecule stabilizers of the endoplasmic reticulum resident proteome: GLuc-NoTag assay (AID 1508627);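 further: SH-SY5Y cells given compound then 100 nM thapsigargin to empty ER calcium; series mostly up to about 76 µM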
Summary of the method: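 SH-SY5Y cells stably expressing constitutively secreted GLuc without SERCaMP tag, exposed to compound for 19 hr, then to 100 nM thapsigargin for 4 hr at 37C. Medium luciferase was read by coelenterazine luminescence without lysis.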

[7] = Confirmatory qHTS for small molecule stabilizers of the endoplasmic reticulum resident proteome: Secreted ER Calcium Modulated Protein (SERCaMP) assay (AID 1508628); further: nearly all actives have a fitted effect of over 40% in size; further: potency means the concentration at half of the fitted maximal effect
Summary of the method: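 We seeded SH-SY5Y-GLuc-SERCaMP cells, added compounds (three concentrations in the primary run, eleven up to 76.6 uM in confirmation), incubated 16 h, depleted ER calcium with thapsigargin, and read luciferase 4 h later.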

Chain of Calcium and integrin-binding protein 1 (Homo sapiens) (Q99828 whole entry, looked up): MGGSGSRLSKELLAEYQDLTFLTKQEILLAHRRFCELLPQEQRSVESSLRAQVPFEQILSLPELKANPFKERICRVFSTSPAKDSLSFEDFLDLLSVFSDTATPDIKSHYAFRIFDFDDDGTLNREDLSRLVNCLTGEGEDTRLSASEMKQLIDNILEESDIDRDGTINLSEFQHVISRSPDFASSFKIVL
Chain of Protein phosphatase 1D (Homo sapiens) (O15297 whole entry, looked up): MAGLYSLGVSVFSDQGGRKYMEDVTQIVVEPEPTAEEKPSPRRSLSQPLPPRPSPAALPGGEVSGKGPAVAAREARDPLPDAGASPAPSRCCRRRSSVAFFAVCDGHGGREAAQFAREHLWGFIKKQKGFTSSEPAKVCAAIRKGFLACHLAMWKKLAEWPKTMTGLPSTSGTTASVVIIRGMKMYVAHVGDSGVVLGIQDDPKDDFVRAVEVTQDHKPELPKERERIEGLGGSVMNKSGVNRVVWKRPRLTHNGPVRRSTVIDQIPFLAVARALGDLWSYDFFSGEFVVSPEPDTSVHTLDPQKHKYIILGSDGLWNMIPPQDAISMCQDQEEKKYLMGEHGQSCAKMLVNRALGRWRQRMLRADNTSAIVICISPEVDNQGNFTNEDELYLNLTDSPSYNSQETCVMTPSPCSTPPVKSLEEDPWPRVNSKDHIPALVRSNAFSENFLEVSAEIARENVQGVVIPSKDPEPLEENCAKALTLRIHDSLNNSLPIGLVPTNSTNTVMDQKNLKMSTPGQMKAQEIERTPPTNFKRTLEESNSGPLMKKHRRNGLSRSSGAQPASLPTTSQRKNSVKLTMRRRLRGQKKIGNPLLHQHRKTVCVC

SMILES	Potency [1]	Potency [2]	outcome [3]	outcome [4]	Potency [5]	Potency [6]	Potency [7]
O=C(CN1CCN(Cc2ccc3c(c2)OCO3)CC1)N1c2ccccc2Sc2ccccc21	inactive	inactive	inactive	inactive	inactive		
COc1cc(C)nc(-n2nc(C)cc2OC)n1	inactive	inactive	inactive	inactive	inactive		
C/C=C/C=N/NC(=O)c1ccncc1	inactive	inactive	inactive	inactive	inactive		
CC(C)Cc1ccc(CC(=O)O)cc1	inactive	inactive	inactive	inactive	inactive		
Cn1c(=O)c2[nH]c(Br)nc2n(C)c1=O	inactive	inactive	inactive	inactive	inactive		
CCCCNc1ccc(C(=O)OCCOCCOCCOCCOCCOCCOCCOCCOCCOC)cc1	inactive	inactive	inactive	inactive	inactive		
CCCc1ncc(C[n+]2ccccc2C)c(N)n1	inactive	inactive	inactive	inactive	inactive		
CN(C)C(=O)Nc1ccc(Cl)c(Cl)c1	inactive	inactive	inactive	inactive	inactive		
CC(=O)Nc1ccc(OC(=O)c2ccccc2OC(C)=O)cc1	inactive	inactive	inactive	inactive	inactive		
CCCCN1C[C@H](O)[C@@H](O)[C@H](O)[C@H]1CO	inactive	inactive	inactive	inactive	inactive		
CN1CCN(c2c(F)cc3c(=O)c(C(=O)O)cn4c3c2SCC4)CC1	inactive	inactive	inactive	inactive	inactive		
FC1(F)C(F)(F)C(F)(F)C2(F)C(F)(F)C(F)(F)C(F)(F)C(F)(F)C2(F)C1(F)F (centres undefined)	inactive	inactive	inactive	inactive	inactive		
CCCCC(CC)CN1CN(CC(CC)CCCC)CC(C)(N)C1 (centres undefined)	inactive	inactive	inactive	inactive	inactive		
CC(C(=O)O)c1cccc(Oc2ccccc2)c1 (centres undefined)	inactive	inactive	inactive	inactive	inactive		
CCN1CCCC(OC(=O)C(c2ccccc2)c2ccccc2)C1 (centres undefined)	inactive	inactive	inactive	inactive	inactive		
CN(C)CCC[C@@]1(c2ccc(F)cc2)OCc2cc(C#N)ccc21	inactive	inactive	inactive	inactive	inactive		
CCC1NC(=O)c2cc(S(N)(=O)=O)c(Cl)cc2N1 (centres undefined)	inactive	inactive	inactive	inactive	inactive		

SMILES	Potency [1]	Potency [2]	outcome [3]	outcome [4]	Potency [5]	Potency [6]	Potency [7]
NS(=O)(=O)c1ccc(Cl)c(S(N)(=O)=O)c1	inactive	inactive	inactive	inactive	inactive		
CCN(CC)CCOC(=O)C1(c2ccccc2)CCCC1	inactive	inactive	inactive	inactive	inactive		
CN1CCN(C2=Nc3ccccc3Sc3ccc(Cl)cc32)CC1	inactive	inactive	inactive	inactive	inactive		
Cc1cc(-c2ccccc2)nnc1NCCN1CCOCC1	inactive	inactive	inactive	inactive	inactive		
CCOc1ccccc1OCCN[C@H](C)Cc1ccc(OC)c(S(N)(=O)=O)c1	inactive	inactive	inactive	inactive	inactive		
COc1ccccc1N1CCN(CCCCNC(=O)c2ccc(-c3ccc(C(C)=O)cc3)cc2)CC1	inactive	inactive	inactive	inactive	inactive		
CN(C)CCN1C(=O)c2ccccc2N(C)c2ccccc21	inactive	inactive	inactive	inactive	inactive		
C[C@@H](O)[C@H]1C(=O)N2C(C(=O)O)=C([C@H]3CCCO3)S[C@H]12	inactive	inactive	inactive	inactive	inactive		
NC(=S)N/N=C/c1cccnc1	inactive	inactive	inactive	inactive	inactive		
CC[C@]12CCCN3CCc4c(n(c5ccccc45)C(=O)C1)[C@@H]32	inactive	inactive	inactive	inactive	inactive		
CN(C)CCOC(c1ccc(Cl)cc1)c1ccccn1 (centres undefined)	inactive	inactive	inactive	inactive	inactive		
CC(C)(C)CC(C)(C)c1ccc(O)c(-n2nc3ccccc3n2)c1	inactive	inactive	inactive	inactive	inactive		
Cc1cn([C@H]2C[C@H](F)[C@@H](CO)O2)c(=O)[nH]c1=O	inactive	inactive	inactive	inactive	inactive		
CN1CCC(OC(c2ccccc2)c2ccccc2)CC1	inactive	inactive	inactive	inactive	inactive	inactive	inactive
CN(CCCN1c2ccccc2CCc2ccccc21)CC(=O)c1ccc(Cl)cc1	inactive	inactive	inactive	inactive	inactive	inactive	31.6 µM (active) and 39.8 µM (active)
O=[N+]([O-])c1ccc(/C=N\O)o1	inactive	inactive	inactive	inactive	inactive		
